B1: PhoQ; a variant is named by its letters at X, in order, P23837 (parent)
chain: MKKLLRLFFPLSLRVRFLLATAAVVLVLSLAYGMVALIGYSVSFDKTTFRLLRGESNLFYTLAKWENNKLHVELPENIDKQSPTMTLIYDENGQLLWAQRDVPWLMKMIQPDWLKSNGFHEIEADVNDTSLLLSGDHSIQQQLQEVREDDDDAEMTHSVAVNVYPATSRMPKLTIVVVDTIPVELKSSYMVWSWFIYVLSANLLLVIPLLWVAAWWSLRPIEALAKEVRELEEHNRELLNPATTRELTSLVRNLNRLLKSERERYDKYRTTLTDLTHSLKTPLXXLQXXLRSLRSEKMSVSDAEPVMLEQISRISQQIGYYLHRASMRGGTLLSRELHPVAPLLDNLTSALNKVYQRKGVNISLDISPEISFVGEQNDFVEVMGNVLDNACKYCLEFVEISARQTDEHLYIVVEDDGPGIPLSKREVIFDRGQRVDTLRPGQGVGLAVAREITEQYEGKIVAGESMLGGARMEVIFGRQHSAPKDE

The full ranking holds about 140,000 sequences; the median of “enrichment ratio after two sorts for PhoP signalling” is about 0, and the highest 2% start at about 11. Only a selection was taken, and the highest values are over-represented in it overall.

In the assay the parent is B1. In words: enrichment ratio after two sorts for PhoP signalling (ratio (wild type AVST 3.29)); higher = more functional. To be noted: with PhoP (E. coli).
On to HWKG, for which the enrichment ratio was not above 0.25. The value for HYVN was not above 0.25; that for FNKS was not above 0.25.

Turning to WKFR, the enrichment ratio is not above 0.25. With VMIH the figure was not above 0.25; with FQCV, not above 0.25. The value for KYCM was not above 0.25. The value for SRTM was 1.44. Turning to SITM, the enrichment ratio stood at 22.9. The value for KYTM was not above 0.25; that for YTTM was 8.49; that for SICL was 11.3. Turning to TTTM, the enrichment ratio was 19.4. The value for SICM was 14.4; that for WICM was not above 0.25. With SIRL the figure was not above 0.25; with GTTM, 4.35. The value for KYCL was not above 0.25. For the variant NSAY, the enrichment ratio is not above 0.25. Regarding MERT, the enrichment ratio is not above 0.25.

Consider IMPC, for which the enrichment ratio is not above 0.25.

Consider AHIW, for which the enrichment ratio is not above 0.25. As to YHGK, the enrichment ratio is not above 0.25. The value for MHLE was not above 0.25. The value for TWGP was not above 0.25. For the variant GSVG, the enrichment ratio was not above 0.25. With SIPA the figure was 0.817; with SIPM, 19.8.

In the case of KYPM, the enrichment ratio is not above 0.25. As for QETM, the enrichment ratio is not above 0.25. The value for SIGQ was 10.4; that for SICQ was 27.6; that for KYCQ was not above 0.25. Take STTM: the enrichment ratio was found to be 14.3. The value for LTTM was not above 0.25; that for VWYY was not above 0.25; that for EDMQ was not above 0.25. With VNHC the figure was not above 0.25.

Turning to AYRQ, the enrichment ratio was not above 0.25. The value for YGPP was not above 0.25; that for IQKL was not above 0.25.

In the case of GASY, the enrichment ratio was not above 0.25. The value for SPIT was not above 0.25; that for AGYW was not above 0.25. The value for SRLH was not above 0.25; that for ATLH was 11.5; that for ITLH was not above 0.25. The value for SPLH was not above 0.25. Take SYLH: the enrichment ratio was 0.355. The value for KSLH was not above 0.25; that for KYLH was not above 0.25; that for NSLH was not above 0.25. On to SELH, for which the enrichment ratio turned out to be 19.4. With SSLH the figure was 11.4; with LTLH, not above 0.25; with STLH, 12.2.

In the case of ASPV, the enrichment ratio came out at 0.706. With LLVM the figure was not above 0.25.

Regarding PRDH, the enrichment ratio was not above 0.25. With IQGR the figure was not above 0.25. The value for RVGK was not above 0.25; that for TQAC was 4.85.

On to VIMQ, for which the enrichment ratio was not above 0.25. Take WTKP: the enrichment ratio is not above 0.25. In the case of ENII, the enrichment ratio is not above 0.25. With TTLH the figure was 19.7; with GTLH, 8.02. Take YTLH: the enrichment ratio was 0.617. The value for MYEQ was not above 0.25. With YGLS, the enrichment ratio amounted to 7.31. With TELV the figure was 25.1; with YGLT, 7.13; with SELV, 19.5. The value for NQLV was not above 0.25. As to EQLV, the enrichment ratio is not above 0.25. With TQLV, the enrichment ratio stood at 26.3. With QELV the figure was not above 0.25; with SILV, 2.22; with NELV, 2.93. With SLLV the figure was 6.62; with YGLA, 12.8. With WPNN the figure was not above 0.25; with YKHG, not above 0.25.

As for AFWQ, the enrichment ratio is not above 0.25. As to GIFI, the enrichment ratio was not above 0.25. With TQRG the figure was not above 0.25. With LAFQ, the enrichment ratio turned out to be 2.23.

Take NEYD: the enrichment ratio was not above 0.25. Turning to EVIK, the enrichment ratio was not above 0.25. The value for QFDL was not above 0.25; that for MRMI was not above 0.25. In the case of SINK, the enrichment ratio turned out to be 1.25.

Turning to RMYK, the enrichment ratio is not above 0.25. In the case of YTLV, the enrichment ratio is 15.7. With ITLV the figure was 7.88; with MIHK, not above 0.25; with FTLV, 10.2. The value for GTLV was 7.85; that for MILV was 13; that for TTLV was 17.9. The value for ATLV was 12.7; that for YYLV was not above 0.25. On to MFLV, for which the enrichment ratio is not above 0.25. With CTLV the figure was 0.326; with LTLV, 1.55; with FHSF, not above 0.25. With HDGN the figure was not above 0.25. The value for TQVH was 8.69; that for LPSI was not above 0.25.

Take ANRW: the enrichment ratio was not above 0.25. The value for MCHW was not above 0.25.

As for GFAN, the enrichment ratio was not above 0.25. The value for KGPY was not above 0.25; that for SKHK was not above 0.25. With SKLV the figure was 12. The value for TSLV was 14.6; that for SALV was 14.6; that for FSLV was 8.86. Take KSLV: the enrichment ratio was not above 0.25. Regarding SSLV, the enrichment ratio came to 16.8. Consider NSLV, for which the enrichment ratio is 2.78.

In the case of SFLV, the enrichment ratio amounted to 1.19. With KQLV the figure was not above 0.25. Consider DLQF, for which the enrichment ratio is not above 0.25. With PGYR the figure was not above 0.25; with QDIQ, not above 0.25; with RNIE, not above 0.25. The value for YSWN was not above 0.25; that for IQID was not above 0.25; that for LDQS was not above 0.25. The value for SPLV was not above 0.25; that for MMLV was not above 0.25. In the case of SYLV, the enrichment ratio turned out to be 0.334. With YGLV the figure was 13.5; with DPLV, not above 0.25. The value for STLV was 15.4. The value for QPLV was not above 0.25. With NFLV, the enrichment ratio is not above 0.25. With SQLV the figure was 11.8; with KYLV, not above 0.25; with MPLV, not above 0.25. As to MELV, the enrichment ratio was found to be 18.1.

As to ITPL, the enrichment ratio was not above 0.25.

As to WHNG, the enrichment ratio was not above 0.25. With TSSF the figure was 9.67; with YPTT, not above 0.25. The value for ISMW was not above 0.25; that for FIHY was not above 0.25. The value for QLFD was 3.39; that for HRQG was not above 0.25. For the variant YGDM, the enrichment ratio came out at 0.798. The value for YGWM was not above 0.25; that for YGLM was 13.

The values are drawn from a collection of fitness landscapes (doi:10.1126/science.1257360).
